Molecules are shown by their SMILES. Records with an inconclusive call do not appear. Unmarked numbers belong to inactive results. Active and inactive are the calls of the source. The call rests on the fitted dose curve; in most records, active means well fitted curve in the direction sought with a large enough effect; inconclusive means small, poorly fitted or top-dose-only effect, or another doubt; inactive means no such curve, though single readings can be large; an effect the other way counts as inactive or inconclusive.

This is an account of results in PubChem BioAssay (NCATS).

The target of assay [1] is Rap guanine nucleotide exchange factor 3 (Homo sapiens) (UniProt O95398). In words: Confirmatory qHTS for agonist of cAMP-regulated guanine nucleotide exchange factor 3 (EPAC1) (AID 1645881).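 Further: EPAC1 catalysed release of BODIPY-GDP from Rap1B seen as fluorescence loss; 100% = effect of cAMP agonist control; nearly all actives have a fitted effect of over 75% in size.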 For orientation: qHTS replaces the single test concentration by a dilution series.
The target of assay [2] is Rap guanine nucleotide exchange factor 4 (Homo sapiens) (UniProt Q8WZA2). In words: Confirmatory qHTS for agonist of cAMP-regulated guanine nucleotide exchange factor 4 (EPAC2) (AID 1645884).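 Further: nucleotide exchange releases bodipy-GDP from Rap1 and this lowers its fluorescence; on the % scale 0 is the no-effect control and ±100 the full control effect; nearly all actives have a fitted effect of over 65% in size.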
Assay [3] has the same target. As to the kind of experiment: Confirmatory qHTS for antagonist of cAMP-regulated guanine nucleotide exchange factor 4 (EPAC2) (AID 1645885). Further: nearly all actives have a fitted effect of over 25% in size. Further: potency means the concentration at half of the fitted maximal effect. On activity change, negative = inhibition: on the % scale 0 is the no-effect control and ±100 the full control effect.
Assay [4] has as its target Rap guanine nucleotide exchange factor 3 (Homo sapiens) (UniProt O95398). As to the kind of experiment: Counterscreen qHTS for antagonist of cAMP-regulated guanine nucleotide exchange factor 3 (EPAC1) (AID 1645888).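 Further: fluorescence loss as bound BODIPY-GDP is released from Rap1B; % of control where 0% means no effect.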 The procedure, abridged: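 Rap1B–BODIPY-GDP (250 nM) with 50 uM GDP; compounds pin-transferred to 9.74 nM–152 uM final (activator) or from 7.32 nM upwards (inhibitor). Fluorescence Ex/Em 480/540 nm read at 5 and 30 min, then after adding cAMP or buffer, at room temperature.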
A general note: Counterscreens check selectivity or assay interference.

Chain of Rap guanine nucleotide exchange factor 4 (Homo sapiens) (Q8WZA2 whole entry, looked up): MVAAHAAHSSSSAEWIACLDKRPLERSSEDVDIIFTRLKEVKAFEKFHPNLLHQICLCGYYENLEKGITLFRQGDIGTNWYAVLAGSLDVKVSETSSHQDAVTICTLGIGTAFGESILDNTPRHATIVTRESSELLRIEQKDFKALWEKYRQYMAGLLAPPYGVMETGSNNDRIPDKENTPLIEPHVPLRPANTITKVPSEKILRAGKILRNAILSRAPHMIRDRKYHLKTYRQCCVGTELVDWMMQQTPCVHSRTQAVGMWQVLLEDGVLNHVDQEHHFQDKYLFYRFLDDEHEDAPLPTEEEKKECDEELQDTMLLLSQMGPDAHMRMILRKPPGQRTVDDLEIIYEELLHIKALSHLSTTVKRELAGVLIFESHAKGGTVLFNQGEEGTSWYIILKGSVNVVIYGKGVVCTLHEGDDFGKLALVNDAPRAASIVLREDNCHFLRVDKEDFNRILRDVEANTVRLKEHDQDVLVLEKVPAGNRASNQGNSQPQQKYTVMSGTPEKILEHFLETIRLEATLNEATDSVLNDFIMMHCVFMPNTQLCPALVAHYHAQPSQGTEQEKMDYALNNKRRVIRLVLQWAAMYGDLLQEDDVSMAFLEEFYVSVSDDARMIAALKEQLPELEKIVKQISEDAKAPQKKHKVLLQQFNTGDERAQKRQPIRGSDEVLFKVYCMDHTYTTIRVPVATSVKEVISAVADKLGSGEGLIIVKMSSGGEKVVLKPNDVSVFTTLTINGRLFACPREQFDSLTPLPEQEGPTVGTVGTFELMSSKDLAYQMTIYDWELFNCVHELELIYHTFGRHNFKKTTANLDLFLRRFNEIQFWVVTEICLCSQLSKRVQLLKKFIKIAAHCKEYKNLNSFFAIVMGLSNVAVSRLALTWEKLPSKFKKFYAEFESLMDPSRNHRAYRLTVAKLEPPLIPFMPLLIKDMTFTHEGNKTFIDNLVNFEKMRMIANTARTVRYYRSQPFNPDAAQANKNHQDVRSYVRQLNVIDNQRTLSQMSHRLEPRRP
Chain of Rap guanine nucleotide exchange factor 3 (Homo sapiens) (O95398 whole entry, looked up): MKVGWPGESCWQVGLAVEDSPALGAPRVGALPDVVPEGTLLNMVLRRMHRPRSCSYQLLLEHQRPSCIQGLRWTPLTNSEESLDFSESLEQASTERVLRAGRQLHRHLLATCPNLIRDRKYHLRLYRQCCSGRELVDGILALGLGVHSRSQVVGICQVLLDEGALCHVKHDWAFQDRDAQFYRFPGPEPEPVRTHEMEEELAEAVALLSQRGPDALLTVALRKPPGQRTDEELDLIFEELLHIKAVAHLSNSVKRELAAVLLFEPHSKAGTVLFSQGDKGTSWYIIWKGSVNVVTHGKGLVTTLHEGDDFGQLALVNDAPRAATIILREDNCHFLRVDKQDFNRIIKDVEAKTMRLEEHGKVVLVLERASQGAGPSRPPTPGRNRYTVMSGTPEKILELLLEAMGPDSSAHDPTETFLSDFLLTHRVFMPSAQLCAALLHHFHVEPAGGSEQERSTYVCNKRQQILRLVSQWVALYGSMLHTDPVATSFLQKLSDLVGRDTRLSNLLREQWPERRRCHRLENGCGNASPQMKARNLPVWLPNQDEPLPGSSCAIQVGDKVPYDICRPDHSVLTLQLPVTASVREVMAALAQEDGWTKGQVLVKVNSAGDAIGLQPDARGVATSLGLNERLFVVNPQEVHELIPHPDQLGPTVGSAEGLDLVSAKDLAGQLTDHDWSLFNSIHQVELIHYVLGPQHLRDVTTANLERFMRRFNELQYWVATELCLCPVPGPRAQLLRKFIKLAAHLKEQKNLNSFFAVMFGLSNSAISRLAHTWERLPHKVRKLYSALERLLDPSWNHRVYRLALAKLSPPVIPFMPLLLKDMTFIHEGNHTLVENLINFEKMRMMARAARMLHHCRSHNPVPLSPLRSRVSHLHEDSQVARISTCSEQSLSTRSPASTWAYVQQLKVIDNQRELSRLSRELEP

For the compound `Cc1ccc(NC(=O)c2sc3nc(-c4ccncc4)ccc3c2N)cc1`, the Potency entry in assay [1], in assay [2], in assay [3] and in assay [4] was “inactive” throughout.
On to `O=C(N/N=C/c1ccc(Sc2ccccn2)o1)c1cc2ccccc2cc1O`, for which the Potency result in assay [1], in assay [2], in assay [3] and in assay [4] was “inactive” in each case.
Consider `Cc1cccc(N(Cc2ccccc2)C(=O)CSC(C)C(=O)Nc2cc(C)on2)c1` (centres undefined), for which the Potency entry in assay [1], in assay [2] and in assay [4] was “inactive” in each case. The Potency in assay [3] was 95.3 µM (active).
With `COc1ccc2oc(=O)c(-c3nnc(NCc4ccco4)s3)cc2c1`, the Potency entry in assay [1] and in assay [3] was “inactive” throughout. Besides, the activation in assay [2] is 7.34% [at 17.1 µM, percent relative to cAMP agonist control]. Also, the activity change, negative = inhibition in assay [4] was 15.5% [at 30.8 µM].
As to `CC(NC(=O)/C(C#N)=C/c1ccc([N+](=O)[O-])o1)c1ccccc1` (centres undefined), the Potency entry in assay [1] and in assay [3] was “inactive” throughout. Besides, in assay [2], the activation is 5.83% [at 17.1 µM, percent relative to cAMP agonist control]. The activity change, negative = inhibition in assay [4] was 20.7% [at 30.8 µM].
Consider `COc1ccc(N2Cc3cccc(C(=O)Nc4ccc(C(C)C)cc4)c3C2=O)cc1`, for which the Potency entry in assay [1], in assay [2], in assay [3] and in assay [4] was “inactive” in each case.
For `O=S(=O)(NCC(c1cccnc1)N1CCN(c2ccccc2F)CC1)c1cccs1` (centres undefined), the Potency entry in assay [1] and in assay [3] was “inactive” throughout. The activation in assay [2] was 0% [at 17.1 µM, percent relative to cAMP agonist control]. For the same compound, the activity change, negative = inhibition in assay [4] is -13.6% [at 30.8 µM].
As to `CCOC(=O)C1=C(C)NC(C)=C(C(=O)OCC)C1c1cccc([N+](=O)[O-])c1`, the Potency result in assay [1] and in assay [3] was “inactive” in each case. Moreover, the activation in assay [2] was 8.4% [at 17.1 µM, percent relative to cAMP agonist control]. Also, in assay [4], the activity change, negative = inhibition is 3.16% [at 30.8 µM].
On to `CCOc1ccccc1NC(=O)CN1C(=O)COc2ccc(S(=O)(=O)NC3CCCC3)cc21`, for which the Potency entry in assay [1], in assay [2] and in assay [4] was “inactive” in each case. Further, in assay [3], the outcome was “inactive [at 12.7 µM]”.
Take `CCc1ccc(C(c2ccccc2)c2c(C)[nH]c3ccccc23)s1` (centres undefined): the Potency entry in assay [1], in assay [2], in assay [3] and in assay [4] was “inactive” in each case.
As for `CC(=O)C(=Cc1ccc(Cl)cc1)C(=O)c1ccccc1`, the Potency entry in assay [1], in assay [2], in assay [3] and in assay [4] was “inactive” throughout.
In the case of `CCN(C(=O)Cn1c(C(=O)OC)cc2sccc21)c1cccc(C)c1`, the Potency result in assay [1], in assay [2], in assay [3] and in assay [4] was “inactive” each time.
Regarding `CCc1c(O)cc(=O)n(-c2ccccc2)c1-c1ccccc1`, the Potency result in assay [1], in assay [2] and in assay [4] was “inactive” in each case. Besides, in assay [3], the Potency was 84.9 µM (active).
Regarding `Cc1csc(NC(=O)CSc2sc3c(O)cc(=O)[nH]c3c2C#N)n1`, the Potency entry in assay [1], in assay [2], in assay [3] and in assay [4] was “inactive” each time.
As to `CN(C)C(=O)c1cccc(-c2cnc3c(NC=O)cc(-c4ccccc4Cl)cn23)c1`, the Potency entry in assay [1], in assay [2], in assay [3] and in assay [4] was “inactive” in each case.
Turning to `Cc1ccc(C(=O)N2CCc3cc(CNC(=O)CSc4ccccc4)ccc32)cc1`, the Potency entry in assay [1], in assay [2], in assay [3] and in assay [4] was “inactive” in each case.
For the compound `COc1cc(-c2cc(OC)c3c(C)oc(C)c3c(=O)c2)ccc1OC(=O)c1ccccc1F`, the Potency result in assay [1], in assay [2] and in assay [4] was “inactive” in each case. In assay [3], the outcome is “inactive [at 12.7 µM]”.
In the case of `CCCCN1CC(c2nc3ccccc3n2CCCCOc2cc(C)ccc2C)CC1=O` (centres undefined), the Potency entry in assay [1], in assay [2], in assay [3] and in assay [4] was “inactive” throughout.
Consider `O=C(/C=C/c1ccco1)Nc1nc(-c2ccccn2)cs1`, for which the Potency entry in assay [1], in assay [2], in assay [3] and in assay [4] was “inactive” each time.
With `O=C1C(=O)c2cccnc2-c2ncccc21`, the Potency entry in assay [1], in assay [2], in assay [3] and in assay [4] was “inactive” each time.
Turning to `COc1cc(/C=C2/NC(=O)NC2=O)cc(Br)c1OCc1ccc(C(=O)O)cc1`, the Potency entry in assay [1] and in assay [3] was “inactive” throughout. Also, in assay [2], the activation was -3.55% [at 17.1 µM, percent relative to cAMP agonist control]. Moreover, the activity change, negative = inhibition in assay [4] is -4.68% [at 30.8 µM].
As to `COc1ccccc1[C@]1(C)ON(c2ccccc2C(F)(F)F)C1=O`, the Potency result in assay [1], in assay [2], in assay [3] and in assay [4] was “inactive” in each case.
In the case of `COc1ccc(C(=O)NC2(C(F)(F)F)NC(=O)N(CCCc3ccccc3)C2=O)c(OC)c1OC` (centres undefined), the Potency result in assay [1] and in assay [3] was “inactive” in each case. For the same compound, the activation in assay [2] was 12.9% [at 17.1 µM, percent relative to cAMP agonist control]. In assay [4], the activity change, negative = inhibition was -10.8% [at 30.8 µM].
As to `Cc1ccc(NC(=O)CN2C(=O)S/C(=C\c3cccn3-c3cccc(C(=O)O)c3)C2=O)cc1C`, the Potency entry in assay [1] is “inactive”. Also, the activation in assay [2] is 3.81% [at 17.1 µM, percent relative to cAMP agonist control]. In addition, the Potency in assay [3] is 0.019 µM (active). Also, the activity change, negative = inhibition in assay [4] is -10.4% [at 30.8 µM].
Take `Cc1cc(SCC(=O)c2ccc(O)c(O)c2)n2nc(C)c(-c3ccccc3)c2n1`: the Potency result in assay [1], in assay [2], in assay [3] and in assay [4] was “inactive” in each case.
For `CC(C)Cc1ccc(CN2C(C(C)C)C(=O)N(Cc3cn(CCC4OCCO4)nn3)CCS2(=O)=O)cc1` (centres undefined), the Potency entry in assay [1] and in assay [3] was “inactive” each time. Besides, in assay [2], the activation is 4.64% [at 17.1 µM, percent relative to cAMP agonist control]. For the same compound, in assay [4], the activity change, negative = inhibition was -13.5% [at 30.8 µM].
